Key:
Details in all cases: concentration: 1 μM, replicates: in singlicate; n = 1
CSNK1G1 = test system: CSNK1G1
CSNK1G2 = test system: CSNK1G2
CSNK1G3 = test system: CSNK1G3
CSNK2A1 = test system: CSNK2A1
CSNK2A2 = test system: CSNK2A2
CTK = test system: T1, CTK
T1 construct: gene MATK

DAPK1 = test system: DAPK1
DAPK2 = test system: DAPK2
DAPK3 = test system: DAPK3
DCAMKL1 = test system: T2, DCAMKL1
T2 construct: gene DCLK1

DCAMKL2 = test system: T3, DCAMKL2
T3 construct: gene DCLK2

DCAMKL3 = test system: T4, DCAMKL3
T4 construct: gene DCLK3

DDR1 = test system: DDR1
DDR2 = test system: DDR2
DLK = test system: T5, DLK
T5 construct: gene MAP3K12

DMPK2 = test system: T6, DMPK2
T6 construct: gene CDC42BPG

DMPK = test system: DMPK
DRAK1 = test system: T7, DRAK1
T7 construct: gene STK17A

DRAK2 = test system: T8, DRAK2
T8 construct: gene STK17B

DYRK1A = test system: DYRK1A
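Note: KINOMEscan kinase panel screen.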

Row | SMILES | %Inh (CSNK1G1) | %Inh (CSNK1G2) | %Inh (CSNK1G3) | %Inh (CSNK2A1) | %Inh (CSNK2A2) | %Inh (CTK) | %Inh (DAPK1) | %Inh (DAPK2) | %Inh (DAPK3) | %Inh (DCAMKL1) | %Inh (DCAMKL2) | %Inh (DCAMKL3) | %Inh (DDR1) | %Inh (DDR2) | %Inh (DLK) | %Inh (DMPK2) | %Inh (DMPK) | %Inh (DRAK1) | %Inh (DRAK2) | %Inh (DYRK1A)
1 | COc1ccc(C)c(Nc2ccnc(Nc3ccc(-c4cnc[nH]4)cc3)n2)c1.Cl [GW784041] | 15% | 0% | 8% | 0% | 5% | 0% | 7% | 10% | 6% | 7% | 3% | 27% | 52% | 70% | 10% | 5% | 0% | 0% | 0% | 0%
2 | COC(=O)Nc1nc2cc(Oc3ccc(NC(=O)Nc4cccc(SC)c4)cc3)ccc2[nH]1.Cl [GW697999] | 6% | 0% | 1% | 0% | 0% | 0% | 0% | 43% | 1% | 21% | 6% | 29% | 100% | 98.7% | 32% | 0% | 0% | 8% | 0% | 12%
3 | O=C(O)C(F)(F)F.O=c1[nH]ccc2nc(N[C@@H]3CCNC3)nc(Nc3ccc4c(c3)S(=O)(=O)CC4)c12 [GSK2181306] | 85% | 87% | 94.4% | 99.2% | 99.9% | 16% | 99.5% | 97.8% | 99.6% | 95.7% | 84% | 98.4% | 0% | 5% | 72% | 45% | 97.5% | 99.5% | 92.1% | 35%
4 | Cc1ccc(O)cc1Nc1ccnc2ccc(C(C)(C)C)cc12 [GW856805] | 19% | 5% | 0% | 1% | 7% | 21% | 13% | 8% | 7% | 2% | 18% | 0% | 40% | 60% | 0% | 5% | 3% | 12% | 0% | 0%
5 | Fc1cc(Cl)ccc1Nc1ccnc2cc(-c3ccc(CN4CCOCC4)o3)ccc12 [GW560109] | 7% | 0% | 7% | 0% | 86% | 28% | 0% | 0% | 10% | 12% | 0% | 0% | 97.9% | 60% | 28% | 0% | 16% | 0% | 0% | 11%
6 | COc1ccc(C2=C(Nc3cccc(O)c3)C(=O)NC2=O)cc1 [SB-390766] | 4% | 0% | 19% | 0% | 19% | 1% | 0% | 0% | 52% | 13% | 0% | 1% | 1% | 17% | 19% | 0% | 0% | 3% | 0% | 70%
7 | CCn1cnc2c(NCc3ccccc3)ncnc21 [SKF-96418] | 0% | 0% | 0% | 0% | 0% | 34% | 0% | 0% | 11% | 33% | 0% | 0% | 0% | 38% | 0% | 1% | 0% | 0% | 0% | 0%
8 | CCNc1nccc(-c2c(-c3ccc(F)cc3)ncn2C2CCN(C)CC2)n1 | 7% | 1% | 0% | 44% | 17% | 100% | 24% | 15% | 10% | 13% | 0% | 5% | 70% | 4% | 0% | 8% | 0% | 16% | 0% | 0%
9 | CN(C)CCOc1ccc(-c2cc(-c3ccc(Cl)c(O)c3)c(-c3ccncc3)[nH]2)cc1.Cl.Cl [SB-684387] | 36% | 0% | 37% | 24% | 32% | 3% | 14% | 0% | 22% | 21% | 0% | 10% | 56% | 38% | 14% | 41% | 29% | 20% | 0% | 0%
10 | CNc1nccc(-c2ccc3c(N)n[nH]c3c2)n1 [GSK2206003] | 14% | 0% | 33% | 43% | 62% | 0% | 29% | 31% | 39% | 0% | 1% | 72% | 0% | 29% | 34% | 0% | 0% | 99.2% | 83% | 98.8%
11 | CC(C)c1nc(-c2cccc(NS(=O)(=O)c3c(F)cccc3F)c2)c(-c2ccnc(Nc3ccc(N4CCOCC4)nc3)n2)s1.Cl [GSK1723980] | 2% | 0% | 0% | 2% | 0% | 37% | 3% | 0% | 0% | 11% | 13% | 10% | 94.9% | 42% | 74% | 11% | 0% | 0% | 0% | 39%
12 | COc1cc(Nc2ccnc3cc(-c4ccncc4)ccc23)cc(OC)c1OC.Cl [GW494610] | 0% | 0% | 7% | 7% | 0% | 0% | 0% | 0% | 9% | 0% | 0% | 0% | 57% | 81% | 47% | 46% | 0% | 0% | 0% | 12%
13 | COc1cc(Nc2nccc(N3CCC(NC(=O)Nc4ccc5c(c4)OCO5)C3)n2)cc(OC)c1OC (stereo not shown) [GSK1379766] | 10% | 0% | 4% | 4% | 16% | 0% | 5% | 0% | 7% | 7% | 7% | 0% | 0% | 6% | 53% | 10% | 0% | 0% | 4% | 12%
14 | Cl.Cl.NC(CNC(=O)c1cc(Br)c(-c2ccnc3[nH]ccc23)s1)c1ccccc1 (stereo not shown) [GSK1322949] | 30% | 59% | 60% | 90% | 84% | 0% | 41% | 31% | 54% | 37% | 18% | 0% | 0% | 29% | 43% | 59% | 72% | 93.8% | 4% | 84%
15 | Cc1ccc(-c2ccc3occ(-c4ccc(S(C)=O)cc4)c3c2)nn1 (stereo not shown) | 0% | 0% | 0% | 0% | 10% | 0% | 0% | 0% | 0% | 4% | 0% | 21% | 0% | 16% | 0% | 0% | 8% | 10% | 22% | 0%
16 | O=C(Nc1c(F)cccc1F)c1cc(C(=O)c2ccccc2F)c[nH]1 [GSK1326180] | 0% | 0% | 21% | 0% | 0% | 0% | 0% | 4% | 4% | 0% | 0% | 36% | 0% | 13% | 14% | 0% | 0% | 10% | 0% | 2%
17 | c1ccc(Oc2ccc(Nc3ccnc4cc(-c5ccc(CN6CCCCC6)o5)ccc34)cc2)nc1 [GW567143] | 0% | 6% | 3% | 15% | 12% | 5% | 0% | 0% | 0% | 4% | 8% | 25% | 30% | 35% | 79% | 0% | 0% | 0% | 0% | 26%
